In PubChem BioAssay:
Activity calls are given as the source filed them. Unless noted, the rule behind the calls is not given here.

Key:
[1] = system: Wnt5a (protein binding on small-molecule microarray); assay: small molecules binding Wnt5a protein – biophysical, small-molecule microarray, 635/667 nm fluorescence, primary screen (AID 1142); conditions: 635 nm fluorescence, higher = more signal;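 note: fluorescence read at 667 nm with signal to noise per printed feature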
[2] = ATP-based viability of Huh7 replicon cells – cell-based, CellTiter-Glo luminescence, basal, 48 h, cytotoxicity control for HCV replication inhibitor project, primary screen (AID 1143); conditions: higher = more signal, called active from +8 up or from −8 down;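 note: Huh7 hepatoma cells carrying a hepatitis C replication reporter with no stimulus; test concentration not given here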
[3] = Pseudomonas biofilm growth suppression – PAO1 strain, BacTiter-Glo luminescence, LB-PBS, primary screen (AID 1144); conditions: P. aeruginosa PAO1 biofilm, 12 h, higher = more signal
[4] = basal CRE-LacZ reporter activity in PC12 – cell-based, unstimulated, primary screen (AID 1145); conditions: no forskolin, luminescence, 4.5 h, higher = more signal, called active from +8 up or from −8 down
[5] = forskolin-driven CRE-LacZ activity in PC12 – cell-based, CRE-LacZ reporter, forskolin-stimulated, primary screen (AID 1146); conditions: luminescence, 4.5 h, higher = more signal, called active from +8 up or from −8 down;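 note: PC12 cells with 6xCRE LacZ reporter stimulated by forskolin 10 µM; beta-galactosidase reporter signal reflecting CREB driven transcription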
[6] = target: Streptavidin (Streptomyces avidinii) (UniProt P22629); assay: compounds binding control protein streptavidin – biophysical, small-molecule microarray, 635/667 nm fluorescence, artefact control for SMM compound annotation, primary screen (AID 1147); conditions: higher = more signal;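 note: signal reflects streptavidin binding to arrayed compounds as a control protein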
Chain of Streptavidin (Streptomyces avidinii) (P22629 whole entry, looked up): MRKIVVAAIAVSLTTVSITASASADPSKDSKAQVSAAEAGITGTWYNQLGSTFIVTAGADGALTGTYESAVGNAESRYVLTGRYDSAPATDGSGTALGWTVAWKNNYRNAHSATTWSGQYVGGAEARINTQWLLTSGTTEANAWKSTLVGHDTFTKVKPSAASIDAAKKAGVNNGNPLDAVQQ

[7] = probe aInhba binding on compound microarray – biochemical, small-molecule microarray, 635/667 nm fluorescence, primary screen (AID 1148); conditions: higher = more signal;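 note: score merges 667nm spot fluorescence with signal-to-noise for antibody binding to printed compounds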
Torsin-1A (Homo sapiens) [8] = target: Torsin-1A (Homo sapiens) (UniProt O14656); assay: TOR1A wild-type binding on microarray – cell lysate, small-molecule microarray, lysate, 635/667 nm, primary screen (AID 1149); conditions: COS7 hTOR1A-WT lysate, 635 nm fluorescence, higher = more signal
Chain of Torsin-1A (Homo sapiens) (O14656 whole entry, looked up): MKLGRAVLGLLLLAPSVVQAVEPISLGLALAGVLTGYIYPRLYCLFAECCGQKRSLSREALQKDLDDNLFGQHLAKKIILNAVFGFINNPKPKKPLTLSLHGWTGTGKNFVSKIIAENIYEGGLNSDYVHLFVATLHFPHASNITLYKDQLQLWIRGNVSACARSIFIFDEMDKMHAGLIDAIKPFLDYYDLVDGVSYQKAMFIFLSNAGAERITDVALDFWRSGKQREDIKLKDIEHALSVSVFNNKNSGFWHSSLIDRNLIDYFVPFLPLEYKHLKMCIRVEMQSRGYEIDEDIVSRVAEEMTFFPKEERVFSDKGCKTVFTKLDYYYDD

Torsin-1A (Homo sapiens) [9] = target: Torsin-1A (Homo sapiens) (UniProt O14656); assay: torsin A mutant lysate binding on microarrays – cell lysate, small-molecule microarray, COS7 lysate, 635/667 nm fluorescence, primary screen (AID 1150); conditions: COS7 hTOR1A mutant lysate, 635 nm fluorescence, higher = more signal;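 note: score pools 667 nm emission and signal to noise measuring lysate protein binding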
[10] = system: Sonic hedgehog protein (Shh); assay: Sonic hedgehog microarray binding compounds – biochemical, small-molecule microarray, 635/667 nm fluorescence, primary screen (AID 1151); conditions: 635 nm fluorescence, higher = more signal;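 note: Shh protein binding to compounds spotted on small-molecule microarray slides; score combines spot fluorescence intensity with signal-to-noise across triplicate slides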

SMILES	composite z-score [1]	z-score [2]	z-score [3]	z-score [4]	z-score [5]	composite z-score [6]	composite z-score [7]	composite z-score (Torsin-1A (Homo sapiens) [8])	composite z-score (Torsin-1A (Homo sapiens) [9])	composite z-score [10]
O=C(O)[C@@H]1[C@@H]2C(=O)N(c3ccccc3)C(=O)[C@@H]2C[C@@H]1Sc1ccccc1	-0.129	0.739 (inactive)	0.956 (inactive)	0.379 (inactive)	0.774 (inactive)	-0.237	-0.389	-0.402	-1.03	-1.45
[N-]=[N+]=NCc1ccccc1C[C@@]1(C(N)=O)N=C(c2ccc(OCCCO)cc2)O[C@@H]1c1ccccc1	-0.182	-3.28 (inactive)	0.103 (inactive)	0.498 (inactive)	-0.0576 (inactive)	0.559	0.144	0.754	1.22	-0.671
CN(C)C(=O)[C@]1(CCC(=O)OC(C)(C)C)N=C(c2ccc(OCCCO)cc2)O[C@@H]1c1ccccc1CN=[N+]=[N-]	1.44	-1.5 (inactive)	-1.42 (inactive)	-0.744 (inactive)	-0.147 (inactive)	0.588	-0.071	1.53	1.24	-0.646
C#CCN(Cc1ccccc1Br)[C@H](/C=C/c1ccccc1)[C@@H](O)Cc1ccccc1	-0.356	-2.2 (inactive)	-0.109 (inactive)	2.49 (inactive)	-0.697 (inactive)	-0.385	-0.179	-0.622	0.543	-0.866
O=C1O[C@@H](c2ccccc2)[C@@H](c2ccccc2)N2[C@@H](c3ccc(OCCO)cc3)[C@]3(C(=O)Nc4ccc(C#CC5=CCCCC5)cc43)[C@@H](C(=O)NC[C@H](O)c3ccccc3)[C@H]12	0.771	-3.51 (inactive)	-0.209 (inactive)	-0.329 (inactive)	-0.239 (inactive)	1.5	0.853	0.411	1.01	1.38
C=CCNC(=O)[C@@H]1[C@H]2C(=O)O[C@H](c3ccccc3)[C@H](c3ccccc3)N2[C@H](c2ccccc2OCCO)[C@@]12C(=O)N(C(=O)OCCOC)c1ccc(C#CC3(O)CCCCCC3)cc12	0.238	-4.26 (inactive)	-0.0868 (inactive)	-1.02 (inactive)	-0.965 (inactive)	0.159	0.115	0.759	0.631	1.58
O=C1C2C=CC(C(O)c3ccco3)N(Nc3ccccc3F)C2C(=O)N1c1ccccc1 (stereo not given)	0.0072	0.761 (inactive)	-0.853 (inactive)	-0.136 (inactive)	0.942 (inactive)	0.99	0.0275	-0.615	-0.0102	0.155
CN1C2C=C(CCCO)C(C3C(=O)N(C(N)=O)C(=O)C32)C1C1CC1 (stereo not given)	-0.173	-0.122 (inactive)	0.57 (inactive)	0.522 (inactive)	0.373 (inactive)	-0.0742	-0.0963	0.0337	0.143	0.316
O=C1NC(=O)C2C1C=CC(C(O)c1ccco1)N2Nc1ccc(Cl)cc1Cl (stereo not given)	-0.118	-0.483 (inactive)	-0.315 (inactive)	0.0501 (inactive)	0.815 (inactive)	0.531	-0.0986	0.148	0.672	0.576
CC(C)c1ccc(NN2C(C(O)c3ccc(C#N)cc3)C=CC3C(=O)N(c4ccccc4)C(=O)C32)cc1 (stereo not given)	0.248	-0.687 (inactive)	-0.803 (inactive)	0.812 (inactive)	0.802 (inactive)	1.96	0.41	0.0628	0.579	-0.163
CCOC(=O)C[C@H]1[C@H](OC(=O)c2ccc(C(=O)c3ccccc3)cc2)[C@@H](NC(=O)c2ccc3ccccc3n2)c2cc(OCCCO)ccc2N1C(=O)Cc1ccc(OC)cc1	-0.126	-0.124 (inactive)	0.458 (inactive)	-0.215 (inactive)	-0.357 (inactive)	0.982	-0.0521	-0.077	0.292	-0.381
CCCCCN1CC=CC23O[C@@H]4C=CCCOC(=O)C4[C@H]2C(=O)N(CCCCCCO)[C@@H]3C1=O (stereo not given in full)	-0.296	-0.181 (inactive)	-0.00872 (inactive)	-1.03 (inactive)	-0.215 (inactive)	-0.943	-0.263	1.13	2.1	0.0725
COc1ccc([Si](C)(C)[C@@H]2[C@@H](CCO)O[C@]3(C(=O)N(Cc4ccccc4)c4ccc(N5CCOC5=O)cc43)[C@H]2C)cc1	0.0035	-5.88 (inactive)	-1.37 (inactive)	3.23 (inactive)	-0.205 (inactive)	0.242	-0.016	0.151	0.817	1.39
[N-]=[N+]=Nc1ccccc1C[C@@]1(C(=O)N2CCOCC2)N=C(c2ccc(OCCCO)cc2)O[C@@H]1c1ccccc1	1.21	-4.54 (inactive)	0.83 (inactive)	1.64 (inactive)	-0.197 (inactive)	0.269	-0.135	0.156	0.53	-0.227
CN(C)CCCCCCNC(=O)[C@@H]1C[C@@H]2C(=O)N3CCC[C@H]3C(=O)N2[C@@H]1c1cccc(OCCO)c1	0.697	-0.0705 (inactive)	0.15 (inactive)	0.151 (inactive)	0.766 (inactive)	0.656	1.06	1.99	1.43	1.54
CCCNC(=O)[C@@H]1c2ccccc2C(=O)N(Cc2ccc(OC(F)(F)F)cc2)[C@H]1c1ccc(CO)cc1	0.474	-0.88 (inactive)	0.256 (inactive)	-0.322 (inactive)	-0.283 (inactive)	-0.127	-0.0963	0.0008	-0.424	0.346
COC(=O)C1=CC(CCCO)=CC(c2cccs2)N(C)C=C1C(=O)OC (stereo not given)	-0.149	-0.786 (inactive)	0.321 (inactive)	-0.285 (inactive)	-0.217 (inactive)	0.0877	0.0485	-0.186	1.04	-0.369
COc1ccc([Si](C)(C)[C@H]2[C@H](CC(=O)N3CCC[C@H]3CO)O[C@@]3(C(=O)N(Cc4ccc(N5CCOC5=O)cc4)c4ccccc43)[C@@H]2C)cc1	0.434	-2.09 (inactive)	0.11 (inactive)	0.702 (inactive)	-0.101 (inactive)	-0.0564	0.235	0.702	0.64	2.05
C=C(/C(=C/C[C@H](OC(=O)c1ccncc1)c1ccc(CO)o1)c1cnc2ccccc2c1)C(C)C	0.49	-0.259 (inactive)	-0.747 (inactive)	1.58 (inactive)	0.0737 (inactive)	1.42	0.0993	0.353	0.491	1.97
COc1ccc(CCNC(=O)[C@@H]2c3ccccc3C(=O)N(C3CCCCC3)[C@H]2c2ccc(CO)cc2)cc1	0.378	-2.93 (inactive)	-0.0661 (inactive)	-0.295 (inactive)	-0.582 (inactive)	-0.11	-0.0087	-0.78	0.767	-0.0203
C=CCNC(=O)[C@@H]1[C@H]2C(=O)O[C@H](c3ccccc3)[C@H](c3ccccc3)N2[C@H](c2ccc(OCCO)cc2)[C@@]12C(=O)N(C(=O)OCCOC)c1ccc(C#Cc3ccc(OC)cc3)cc12	0.0609	-2.81 (inactive)	0.543 (inactive)	0.476 (inactive)	-0.222 (inactive)	0.613	0.0497	0.105	-0.0165	1.88
NCCCCCCNC(=O)[C@@H]1C[C@@H]2C(=O)N[C@@H](CCCCN)C(=O)N2[C@@H]1c1ccc(O)cc1	0.0704	-2.28 (inactive)	-0.611 (inactive)	-1.35 (inactive)	-0.965 (inactive)	-0.865	0.033	0.822	1.03	1.62
